{
  "source": "PubChem BioAssay",
  "key": {"[1]": {"test": "viability loss with induced miR-34 in A549 – imaging, A549 dox-inducible miR-34, nuclei and caspase counts, primary screen (AID 1347080)", "settings": "A549 miR-34 inducible, Hoechst nuclei count, 48 h"}, "[2]": {"test": "viability loss in pontine glioma line – cell-based, SU-DIPG-XIII, MIPE5.0, CellTiter-Glo, qHTS, dose response (AID 1347064; cut-off not given, nearly all actives have AC50 up to about 23 µM)", "settings": "CellTiter-Glo ATP luminescence"}, "[3]": {"test": "viability loss in pontine glioma line – cell-based, SU-DIPG-XXV, MIPE5.0, CellTiter-Glo, qHTS, dose response (AID 1347065; cut-off not given, nearly all actives have AC50 up to about 26 µM;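 also: cells exposed to compound for 48 hours before ATP readout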)", "settings": "CellTiter-Glo ATP luminescence"}, "[4]": {"test": "JHH-DIPG-1 glioma cell viability, MIPE5.0 library, CellTiter-Glo luminescence, qHTS (AID 1347067; cut-off not given, nearly all actives have AC50 up to about 26 µM;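 also: cells exposed to compound for 48 hours before readout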)", "settings": "JHH-DIPG-1 glioma viability, CellTiter-Glo ATP luminescence"}, "[5]": {"test": "growth inhibition of DIPG cells – cell-based, MIPE5.0 library, qHTS (AID 1347068; cut-off not given, nearly all actives have IC50 up to about 30 µM)", "settings": "SU-DIPG-XXV viability"}, "[6]": {"test": "viability loss in pontine glioma line – cell-based, SU-DIPG-IV, MIPE4.0, CellTiter-Glo, qHTS, dose response (AID 1347063; cut-off not given, nearly all actives have AC50 up to about 30 µM;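 also: compound exposure lasted 48 hours before the viability readout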)", "settings": "CellTiter-Glo ATP luminescence"}, "[7]": {"settings": "measured here: relative caspase fold change +Dox/-Dox"}, "[8]": {"settings": "measured here: total cells with miR-34 induction, stronger effect = lower value"}, "[9]": {"settings": "measured here: total cells without miR-34 induction"}, "[10]": {"settings": "stronger effect = lower value, cell number ratio, induced over uninduced"}},
  "note": "Where “and” joins values, the source holds several entries; their conditions need not be identical. Equal values may be shown once. Records with an inconclusive call do not appear. Calls of active or inactive are those of the source.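 The calls were made as follows, unless noted: active = compounds whose cell count with miR-34 switched on is under 0.7 times the count with it off; inactive = the rest.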",
  "data": [
    {"smiles": "O=C(CCC/C=C\\C[C@@H]1[C@@H](/C=C/[C@@H](O)COc2cccc(C(F)(F)F)c2)[C@H](O)C[C@@H]1O)NC(CO)CO", "values": [
      {"measurement": "fold change", "setting": "[1]; stronger effect = lower value", "result": "0.98 (inactive)"},
      {"measurement": "fold change", "setting": "[1]; [7]", "result": 0.862},
      {"measurement": "cell count", "setting": "[1]; [8]", "result": 5260},
      {"measurement": "cell count", "setting": "[1]; [9]", "result": 5370}
    ]},
    {"smiles": "CCCCC/C=C\\C/C=C\\C/C=C\\C/C=C\\CCCC(=O)NOCCO", "values": [
      {"measurement": "fold change", "setting": "[1]; [10]", "result": "0.931 (inactive)"},
      {"measurement": "fold change", "setting": "[1]; [7]", "result": 0.519},
      {"measurement": "cell count", "setting": "[1]; [8]", "result": 5500},
      {"measurement": "cell count", "setting": "[1]; [9]", "result": 5910}
    ]},
    {"smiles": "CCCCC/C=C\\C/C=C\\C/C=C\\C/C=C\\CCCC(=O)NCCF", "values": [
      {"measurement": "fold change", "setting": "[1]; [10]", "result": "1 (inactive)"},
      {"measurement": "fold change", "setting": "[1]; [7]", "result": 1.18},
      {"measurement": "cell count", "setting": "[1]; [8]", "result": 5320},
      {"measurement": "cell count", "setting": "[1]; [9]", "result": 5320}
    ]},
    {"smiles": "C[C@]12CCC3c4ccc(OC(=O)N(CCCl)CCCl)cc4CCC3C1CC[C@@H]2O", "note": "(some centres undefined)", "values": [
      {"measurement": "fold change", "setting": "[1]; stronger effect = lower value", "result": "1.19 (inactive)"},
      {"measurement": "fold change", "setting": "[1]; [7]", "result": 0.867},
      {"measurement": "cell count", "setting": "[1]; [8]", "result": 2030},
      {"measurement": "cell count", "setting": "[1]; [9]", "result": 1700}
    ]},
    {"smiles": "CCCN(CCCN)N(O)N=O", "values": [
      {"measurement": "fold change", "setting": "[1]; [10]", "result": "1.05 (inactive)"},
      {"measurement": "fold change", "setting": "[1]; [7]", "result": 0.825},
      {"measurement": "cell count", "setting": "[1]; [8]", "result": 5850},
      {"measurement": "cell count", "setting": "[1]; [9]", "result": 5540}
    ]},
    {"smiles": "COC(=O)[C@@]1(O)CC2OC1(C)n1c3ccccc3c3c4c(c5c6ccccc6n2c5c31)C(=O)NC4", "note": "(some centres undefined)", "values": [
      {"measurement": "fold change", "setting": "[1]; stronger effect = lower value", "result": "0.903 (inactive)"},
      {"measurement": "fold change", "setting": "[1]; [7]", "result": 1.29},
      {"measurement": "cell count", "setting": "[1]; [8]", "result": 2180},
      {"measurement": "cell count", "setting": "[1]; [9]", "result": 2410}
    ]},
    {"smiles": "Cc1cc(C(C#N)c2ccc(Cl)cc2)c(Cl)cc1NC(=O)c1cc(I)cc(I)c1O", "note": "(centres undefined)", "values": [
      {"measurement": "fold change", "setting": "[1]; [10]", "result": "0.964 (inactive) and 0.906 (inactive) and 0.861 (inactive)"},
      {"measurement": "fold change", "setting": "[1]; [7]", "result": "0.325 and 0.48 and 1.33"},
      {"measurement": "cell count", "setting": "[1]; [8]", "result": "8250 and 7900 and 8930"},
      {"measurement": "cell count", "setting": "[1]; [9]", "result": "8560 and 8730 and 10400"}
    ]},
    {"smiles": "CC1(O)C[C@@]23C[C@@H](O)[C@@]4(O)[C@@H](C[C@H](O)C4(C)C)[C@](C)(O)[C@@H]2CCC1[C@H]3O", "note": "(some centres undefined)", "values": [
      {"measurement": "fold change", "setting": "[1]; stronger effect = lower value", "result": "0.932 (inactive)"},
      {"measurement": "fold change", "setting": "[1]; [7]", "result": 1.15},
      {"measurement": "cell count", "setting": "[1]; [8]", "result": 6010},
      {"measurement": "cell count", "setting": "[1]; [9]", "result": 6440}
    ]},
    {"smiles": "CC(C)(NC(=O)O[C@@H]1CN2CCC1CC2)c1csc(-c2ccc(F)cc2)n1", "values": [
      {"measurement": "outcome", "setting": "[2]", "result": "inactive"},
      {"measurement": "outcome", "setting": "[3]", "result": "inactive"},
      {"measurement": "outcome", "setting": "[4]", "result": "inactive"},
      {"measurement": "outcome", "setting": "[5]", "result": "inactive"}
    ]},
    {"smiles": "CC1OC(O[C@H]2C[C@@H](O)[C@]3(CO)[C@H]4[C@H](O)C[C@]5(C)[C@@H](C6=CC(=O)OC6)CC[C@]5(O)[C@@H]4CC[C@]3(O)C2)C(O)C(O)C1O", "note": "(some centres undefined)", "values": [
      {"measurement": "fold change", "setting": "[1]; stronger effect = lower value", "result": "0.802 (inactive)"},
      {"measurement": "fold change", "setting": "[1]; [7]", "result": 1.17},
      {"measurement": "cell count", "setting": "[1]; [8]", "result": 286},
      {"measurement": "cell count", "setting": "[1]; [9]", "result": 356}
    ]},
    {"smiles": "C=CCO/N=C(/C[C@H]1O[C@@H]2O[C@]3(C)CC[C@H]4[C@H](C)CC[C@@H]([C@H]1C)[C@@]24OO3)[C@H]1O[C@@H]2O[C@]3(C)CC[C@H]4[C@H](C)CC[C@@H]([C@H]1C)[C@@]24OO3", "values": [
      {"measurement": "AC50", "setting": "[6]", "result": "209 nM (active)"}
    ]},
    {"smiles": "OOCCC/C=C/c1ccccc1", "values": [
      {"measurement": "fold change", "setting": "[1]; [10]", "result": "0.959 (inactive)"},
      {"measurement": "fold change", "setting": "[1]; [7]", "result": 0.789},
      {"measurement": "cell count", "setting": "[1]; [8]", "result": 5730},
      {"measurement": "cell count", "setting": "[1]; [9]", "result": 5970}
    ]},
    {"smiles": "CC1OC(=O)C(C(C)C)NC(=O)C(C(C)C)OC(=O)C(C(C)C)NC(=O)C(C)OC(=O)C(C(C)C)NC(=O)C(C(C)C)OC(=O)C(C(C)C)NC(=O)C(C)OC(=O)C(C(C)C)NC(=O)C(C(C)C)OC(=O)C(C(C)C)NC1=O", "note": "(centres undefined)", "values": [
      {"measurement": "fold change", "setting": "[1]; stronger effect = lower value", "result": "0.784 (inactive)"},
      {"measurement": "fold change", "setting": "[1]; [7]", "result": 1.28},
      {"measurement": "cell count", "setting": "[1]; [8]", "result": 1020},
      {"measurement": "cell count", "setting": "[1]; [9]", "result": 1300}
    ]},
    {"smiles": "CCCCCc1cc(O)c2c(c1)OC(C)(C)[C@@H]1CCC(C(=O)O)=CC21", "note": "(some centres undefined)", "values": [
      {"measurement": "fold change", "setting": "[1]; stronger effect = lower value", "result": "0.953 (inactive)"},
      {"measurement": "fold change", "setting": "[1]; [7]", "result": 1.25},
      {"measurement": "cell count", "setting": "[1]; [8]", "result": 5920},
      {"measurement": "cell count", "setting": "[1]; [9]", "result": 6210}
    ]},
    {"smiles": "CC1(C)C(=O)N(c2ccc(C#N)c(C(F)(F)F)c2)C(=S)N1Cc1ccc(-c2cn[nH]n2)cc1", "values": [
      {"measurement": "outcome", "setting": "[5]", "result": "inactive"}
    ]}
  ]
}
